From PubChem BioAssay
FLuc modulator – firefly luciferase modulation, counter-screen for miR-21 project; P08659; purified FLuc, Km substrates, luminescence inhibition; Potency, µM (titrated, usually from 57.5 µM), inactives show at the highest dose activity change, negative = inhibition, usual class: inhibitors; hit rate 6.9% among 360,000; AID 588342;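 further: plate controls were vehicle for no effect and reference inhibitor for full effect; nearly all actives have a fitted effect of over 55% in size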
Target sequence (P08659 whole entry, looked up): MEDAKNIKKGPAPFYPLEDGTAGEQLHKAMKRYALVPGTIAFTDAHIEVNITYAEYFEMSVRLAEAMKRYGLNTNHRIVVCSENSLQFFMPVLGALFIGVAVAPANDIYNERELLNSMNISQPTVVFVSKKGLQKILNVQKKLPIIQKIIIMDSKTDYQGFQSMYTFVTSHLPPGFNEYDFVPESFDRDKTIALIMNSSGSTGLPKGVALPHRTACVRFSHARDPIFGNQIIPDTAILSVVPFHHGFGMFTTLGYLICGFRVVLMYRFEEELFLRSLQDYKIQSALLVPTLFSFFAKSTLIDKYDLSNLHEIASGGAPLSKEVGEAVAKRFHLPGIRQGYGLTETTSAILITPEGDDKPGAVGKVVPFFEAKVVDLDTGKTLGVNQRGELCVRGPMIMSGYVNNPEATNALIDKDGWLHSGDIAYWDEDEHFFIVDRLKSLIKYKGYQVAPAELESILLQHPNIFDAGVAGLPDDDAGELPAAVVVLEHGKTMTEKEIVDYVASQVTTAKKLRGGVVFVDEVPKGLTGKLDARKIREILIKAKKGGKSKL
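Purified P. pyralis luciferase, 10 nM final, with Km-level 10 uM D-luciferin and 10 uM ATP in 50 mM Tris acetate pH 7.5, 10 mM Mg acetate, 0.01% Tween-20, 0.05% BSA; 6-point qHTS titration about 60 µM downward; luminescence read.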
Rab9 prom act – activators of Rab9 promoter; AID 485297; hit rate 2.8% among 320,000; Huh7 Rab9 promoter-luciferase reporter, luminescence, 24 h; Potency, µM (doses to about 9.22 µM), for inactives: at the top dose activation, negative = inhibition, actives largely listed as activators; further: % of control where 0% means no effect; nearly all actives have a fitted effect of over 60% in size
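Cell-based reporter: Huh7 stable for Rab9 promoter-driven luciferase, plated in reduced-serum medium with 10% FBS at 1500 cells/well, compound-treated 24 h at 37 °C, luminescence read after 10 min reagent.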
Luc counter – blocks Kinase-Glo luciferase, a counter-screen artifact. AID 1379. Kinase-Glo luciferase, ATP luminescence, 8 min. hit rate 0.28% among 200,000. Potency, µM (highest dose often 38.3 µM), without a hit: top-dose activity change, negative = inhibition, usual class: inhibitors. Q27757; further: on the % scale 0 is the no-effect control and ±100 the full control effect; nearly all actives have a fitted effect of over 60% in size
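Kinase-Glo luciferase light output from ATP and luciferin was measured with 10 uM ATP, within the enzyme's linear range. Buffer: 50 mM imidazole pH 7.2, 50 mM KCl, 7 mM MgCl2, 0.01% Tween 20, 0.05% BSA; luminescence read after 8 min at ambient temperature.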
NPC1 prom act – activators of NPC1 promoter. Huh7 NPC1 promoter luciferase reporter, 24 h. Potency, µM (highest dose often 9.22 µM), for inactives: at the top dose activation, usual class: activators. hit rate 2.4% among 320,000. AID 485313; further: % of control where 0% means no effect; nearly all actives have a fitted effect of over 60% in size
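Stable NPC1-promoter luciferase Huh7 line; cpd (DMSO) 24 h, 37 °C, 5% CO2; Amplite luciferase reagent 10 min RT; luminescence readout. qHTS format.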
SMN2 splice up – increases expression of the SMN2 splice variant | HEK293 SMN2-luciferase splicing reporter, luminescence, 30-36 h | Potency, µM (series often up to 46.1 µM), for inactives: at the highest dose activity change, positive = activation, most hits filed as activators | AID 1458 | hit rate 2.8% among 210,000; further: % of control where 0% means no effect; nearly all actives have a fitted effect of over 55% in size
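qHTS luciferase splicing reporter: luminescence rises when SMN2 exon 7 is included in transfected HEK293 cells. Compound exposure lasted 30-36 h at 37C, with 4.5 mM final sodium butyrate as control, followed by a ONE-Glo read.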
* = called active by the depositor; ? = inconclusive; . = no result given; [ ] = dose if it differs, or a comment. An excerpt weighted towards active compounds, which were near 7.3% of everything screened. The call rests on the fitted dose curve; in most records, active means well fitted curve in the direction sought with a large enough effect; inconclusive means small, poorly fitted or top-dose-only effect, or another doubt; inactive means no such curve, though single readings can be large; an effect the other way counts as inactive or inconclusive. Potency means the concentration at half of the fitted maximal effect.

SMILES | FLuc modulator | Rab9 prom act | Luc counter | NPC1 prom act | SMN2 splice up
CCOc1ccc(NC(=O)C(C)n2c(=O)cc(-c3ccccc3)c3c(C)nn(C)c32)cc1 (stereo not given) | -3.1% | . | . | . | .
Cc1c(Cl)cccc1NC(=O)Cn1nnc(-c2nc(-c3ccccc3)no2)c1N | -1.4% | . | . | . | .
Cc1ccc(NC(=O)C(=O)NN=C2CCCC2)cc1C | 13.5µM* | ? | -3.3% | 18.6% | .
O=C(NCCN1CCOCC1)c1cc(-c2cccs2)on1 | -15.3% | ? | 1.0% | 12.6% | -2.5%
S=C(Nc1ccccc1Cl)N1CCC(c2ccccc2)C1 (stereo not given) | 23.9µM* | 2.82µM* | -0.8% | 3.55µM* | 12.6µM*
Nc1nonc1-c1nc2ccccc2n1CC(=O)Nc1cccc(C(F)(F)F)c1 | -0.1% | . | . | . | .
CC(C)CN(CCNC(=O)CCN1N=C(c2ccccc2)CCC1=O)CC(C)C | -0.4% | . | . | . | .
O=C(C1CCN(S(=O)(=O)c2ccccc2F)CC1)N1CCc2ccccc21 | -2.5% | -3.3% | . | -1.9% | .
Cc1cccn2c(=O)cc(COc3cccc(NC(=O)c4ccccc4F)c3)nc12 | 0.1% | . | . | . | .
Cc1cc(C)c2nc(N3CCC(C(=O)NCc4ccccn4)CC3)sc2c1 | 16.9µM* | 20.6% | -1.9% | 11.5% | -31.8%
COc1ccc(C(CNC(=O)c2oc3ccccc3c2C)N2CCCC2)cc1 (stereo not given) | 21.3µM* | -9.1% | . | -3.1% | .
Fc1cccc(Cl)c1/C=N\N=C1c2ccccc2-c2ccccc21 | . | . | -0.7%[7.66 µM] | . | -6.5%[9.22 µM]
CC(=O)N1CCC2(CC1)OC(=O)C(C)=C2C(=O)NCc1cccc(Cl)c1 | 1.5% | . | . | . | .
CNC(=S)N/N=C/c1ccccc1Cl | 1.5% | -0.2% | -1.1% | -0.8% | 26.3%
O=C(/C=C/c1cccc(Oc2ccccc2)c1)N1CCOCC1 | 15.1µM* | 1.58µM* | -16.1% | ? | .
Nc1ccc(-c2ncc(-c3ccccc3)o2)cc1 | 1.51µM* | -32.7% | . | -17.2% | .
CC(C)(C)c1ccc(-c2nc3cc(NC(=O)c4cccc(Br)c4)ccc3o2)cc1 | 2.0% | . | . | . | -9.3%
Cc1cc(C(=O)CSc2nc3ccccc3[nH]2)c(C)n1CC1CCCO1 (stereo not given) | 0.536µM* | ? | -0.1% | ? | -53.4%
COc1ccccc1-c1nc2c(c(SCc3cccc(Cl)c3)n1)Cc1c(CO)cnc(C)c1O2 | -2.8% | . | . | . | .
C=COCCNC(=O)Nc1ccc(Cl)c(Cl)c1 | 16.9µM* | ? | 3.0% | ? | 27.3%
CCOc1ccc(C(=O)CCN2CCCCCC2)cc1 | -12.6% | -1.4% | -3.0% | -1.1% | 12.8%
COc1ccc(-c2cc(C)no2)cc1S(=O)(=O)N1CCN(c2ccc(C(C)=O)cc2)CC1 | 4.9% | . | . | . | .
COc1ccc(-c2cc3ccc(O)cc3oc2=O)cc1 | 4.78µM* | 3.16µM* | . | 1.26µM* | .
C/C(=N\NC(=O)c1cccc(F)c1)c1cccc(NC(=O)c2ccc(F)cc2)c1 | ? | 3.1% | -4.9% | 8.1% | .
CC(C)c1cccc2cc3c(nc12)-c1cccc(=O)n1C3 | . | . | -1.3% | . | 2.3%
SMILES | FLuc modulator | Rab9 prom act | Luc counter | NPC1 prom act | SMN2 splice up
CCc1ccccc1-n1c(SCC(=O)N2CCCC2)nc2[nH]ncc2c1=O | -4.9% | 12.2% | 2.3% | -3.2% | -7.2%
O=C1c2oc3ccc(F)cc3c(=O)c2C(c2cccc([N+](=O)[O-])c2)N1CCCN1CCOCC1 (stereo not given) | -12.5% | . | . | . | .
O=C(NCc1ccc(Cl)cc1)c1ncn[nH]1 | -1.9% | -3.0% | 1.2% | -2.3% | -3.3%
Cc1ccc(NC(=O)CN2C(=O)c3cccnc3Oc3ccc(Cl)cc32)cc1 | -7.7% | . | . | . | .
Cc1ccc(N2CC(NC(=O)C3CCCC3)CC2=O)cc1C (stereo not given) | 1.5% | . | . | . | .
Cc1cccc(/C=C2\CCC(C3CCCC3)C2=O)c1 (stereo not given) | 4.78µM* | 21.4% | 0.8% | 24.4% | -5.7%
O=C(NC1CCCCC1)c1cc(-c2ccc(O)cc2)on1 | ? | 3.16µM* | . | 2.51µM* | .
COc1ccc(CNC(=O)CCc2c(C)c3cc4c(C)coc4cc3oc2=O)cc1 | -6.4% | . | . | . | 1.5%
O=C(CSc1nnc(-c2ccccc2Br)o1)N1CCOCC1 | 19µM* | 3.98µM* | . | 2.82µM* | .
COCCn1c(C)cc(/C=C2/SC(=O)N(C(C)C(=O)OC)C2=O)c1C (stereo not given) | 2.39µM* | 1.58µM* | . | 1.41µM* | .
CCc1c(C)nc2cc(-c3ccccc3)[nH]n2c1=O | 10.7µM* | ? | . | 3.16µM* | .
Cc1nc(-c2ccc(C(=O)Nc3cccc(Br)c3)cc2)cs1 | 1.07µM* | ? | ? | ? | 10µM*
O=C(CSc1nnc(Cc2ccccc2)o1)c1ccccc1 | ? | 5.4% | -4.0% | 13.3% | 5.2%
CCN(CC)c1ccc(NC(=O)CCc2c(C)nc3ncnn3c2C)c(C)c1 | -5.4% | . | . | . | -5.0%
N=C1C(c2nc3ccccc3[nH]2)=C(O)CN1C1CCCCC1 | ? | 2µM* | . | 3.16µM* | .
CN1C(=O)c2[nH]nc(-c3ccc(F)cc3)c2C1c1cccc(O)c1 (stereo not given) | -19.0% | . | . | . | -10.2%
Cc1ccc(/C=C/C(=O)N2CCC(c3nc4ccccc4o3)CC2)cc1 | 10.7µM* | . | . | . | .
Cc1ccc2nc(-c3ccc(SCC(=O)N4CCc5ccccc54)nc3)[nH]c2c1 | 0.269µM* | 3.16µM* | -10.8% | 3.55µM* | 11.2µM*
CCCC(=O)Nc1nc(C(=O)OCC)cs1 | -5.5% | 2.5% | -0.8% | 9.3% | -7.6%
NNC(=O)c1ccc2ccccc2n1 | -4.6% | 0.9% | 0.5% | 0.6% | 12.5%
Cn1c(-c2ccccc2)cnc1N | ? | 28.7% | -0.3% | 28.2% | 24.5%
Cn1cccc1CNC(=O)Nc1ccc(Cl)c(Cl)c1 | 8.49µM* | 3.16µM* | -9.7% | 3.98µM* | ?
O=C(CSc1nncn1-c1ccccc1)Nc1ccc(N2CCOCC2)cc1 | -15.2% | 8.6% | 4.9% | 0.8% | -11.3%
Cc1ccc(C)c(N2CCN(C(=O)C3CCN(c4nc(-c5ccc(C(C)C)cc5)no4)CC3)CC2)c1 | 12µM* | . | . | . | .
Nn1c(Nc2ccccc2)nc2sc3c(c2c1=O)CCCC3 | 15.1µM* | -0.1% | -3.1% | 1.9% | ?
O=[N+]([O-])c1ccc(O)c(Nc2ncnc3ccccc23)c1 | 0.536µM* | 13.8% | -1.8% | ? | .
